Reference: PubChem BioAssay (NCI)
The panel holds about 79,000 compounds, 15% with a hit somewhere; the sample as a whole holds those more often. Calls of active or inactive are those of the source. Rule as the data show it: active = growth inhibition above about 70%; inactive = the rest.

What was measured:
[1] = NCI Yeast Anticancer Drug Screen. Data for the rad50 strain (AID 155);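 also: 0% = growth of vehicle-only cultures of the same strain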; conditions: S. cerevisiae rad50 strain growth inhibition, stronger effect = higher value
Procedure, shortened: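 DNA repair mutant yeast, compound exposure, growth read-out; inhibition is taken relative to vehicle.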

[2] = NCI Yeast Anticancer Drug Screen. Data for the mec2-1 strain (AID 157); conditions: S. cerevisiae mec2-1 strain, stronger effect = higher value
Procedure, shortened: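 Yeast mec2-1 mutant treated with compound. Readout: growth inhibition vs vehicle controls.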

[3] = NCI Yeast Anticancer Drug Screen. Data for the sgs1 mgt1 strain (AID 161);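 also: 0% = growth of cultures given vehicle only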; conditions: S. cerevisiae sgs1 mgt1 strain, stronger effect = higher value
Procedure, shortened: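 Genetically altered yeast, compound exposure, growth inhibition relative to vehicle.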

[4] = NCI Yeast Anticancer Drug Screen. Data for the cln2 rad14 strain (AID 165);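 also: 0% = growth equal to vehicle treated cultures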; conditions: S. cerevisiae cln2 rad14 strain, stronger effect = higher value
Procedure, shortened: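 cln2 rad14 yeast strain; compound exposure; growth inhibition read vs vehicle controls.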

[5] = NCI Yeast Anticancer Drug Screen. Data for the bub3 strain (AID 167); conditions: S. cerevisiae bub3 mutant strain, stronger effect = higher value
Procedure, shortened: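 In this screen, a yeast mutant lacking normal mitotic checkpoint function is challenged with compound. Relative growth versus vehicle gives the inhibition value.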

[6] = NCI Yeast Anticancer Drug Screen. Data for the mlh1 rad18 strain (AID 175); conditions: S. cerevisiae mlh1 rad18 strain growth inhibition, stronger effect = higher value
Procedure, shortened: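 Yeast w/ defined DNA-repair lesions; compound exposure; growth vs vehicle controls → % inhibition.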

[7] = at 5.0 µM (retest, dose inferred, filed as 0.5)
[8] = at 50.0 µM (retest, dose inferred, filed as 5.0)

Measured: growth inhibition

COc1ccc(NC(=O)OC(C)C)c(OC)c1
inactive: [1]; [7] 2% | [1]; [8] 10% | [1]; at 50.0 µM -2.75% | [2]; [7] -4% | [2]; [8] 4% | [2]; at 50.0 µM 6.45% | [3]; [7] -3% | [3]; [8] 7% | [3]; at 50.0 µM -21.4% | [4]; [7] 5% | [4]; [8] 2% | [4]; at 50.0 µM 45.4% | [5]; [7] 15% | [5]; [8] 42% | [5]; at 50.0 µM 18.4% | [6]; [7] 3% | [6]; [8] 8% | [6]; at 50.0 µM -10.8%

O=c1[nH]c2ccccc2nc1CBr
inactive: [1]; [7] 5% | [1]; at 50.0 µM 30.9% | [2]; [7] 16% | [3]; [7] 8% | [4]; [7] 0% | [4]; at 50.0 µM 1.85% | [5]; [7] 14% | [6]; [7] 16%
active: [1]; [8] 95% | [2]; [8] 99% | [2]; at 50.0 µM 71.2% | [3]; [8] 98% | [3]; at 50.0 µM 91.2% | [4]; [8] 95% | [5]; [8] 98% | [5]; at 50.0 µM 90.2% | [6]; [8] 99% | [6]; at 50.0 µM 91.1%

N#CC1C=C(Cl)c2ccc(Cl)cc2N1C(=O)c1ccccc1 (configuration not stated)
active: [1]; [8] 96% | [1]; at 50.0 µM 98.8% | [2]; [8] 99% | [2]; at 50.0 µM 99.2% | [3]; [8] 99% | [3]; at 50.0 µM 99.3% | [4]; [8] 99% | [4]; at 50.0 µM 99.4% | [5]; [8] 98% | [5]; at 50.0 µM 98.3% | [6]; [8] 99% | [6]; at 50.0 µM 99.2%
inactive: [1]; [7] 2% | [2]; [7] 17% | [3]; [7] 3% | [4]; [7] 2% | [5]; [7] 0% | [6]; [7] 23%

C[N+](C)([O-])CCOc1cc2c(c3ccccc13)-c1ccccc1C2=O
inactive: [1]; [7] 1% | [1]; [8] 63% | [2]; [7] -1% | [2]; [8] 7% | [2]; at 50.0 µM -4.3% | [3]; [7] -4% | [3]; [8] 19% | [3]; at 50.0 µM -8.2% | [4]; [7] -5% | [4]; [8] 5% | [4]; at 50.0 µM 13% | [5]; [7] -5% | [5]; [8] 4% | [5]; at 50.0 µM 0.15% | [6]; [7] 1% | [6]; [8] 13% | [6]; at 50.0 µM 16.9%
active: [1]; at 50.0 µM 83.8%

CC(C)(C)C(=O)CC(=O)C(F)(F)C(F)(F)C(F)(F)F.CC(C)(C)C(=O)CC(=O)C(F)(F)C(F)(F)C(F)(F)F.CC(C)(C)C(=O)CC(=O)C(F)(F)C(F)(F)C(F)(F)F.[Fe]
inactive: [1]; [7] 21% | [1]; at 50.0 µM 38.5% | [2]; [7] 5% | [2]; at 50.0 µM 9.3% | [3]; [7] 43% | [4]; [7] 13% | [4]; at 50.0 µM 19.8% | [5]; [7] -1% | [5]; [8] 37% | [5]; at 50.0 µM -1.15% | [6]; [7] 32%
active: [1]; [8] 85% | [2]; [8] 88% | [3]; [8] 88% | [3]; at 50.0 µM 74.9% | [4]; [8] 91% | [6]; [8] 93% | [6]; at 50.0 µM 84.5%

CCOC(=O)/C=C(\C)Sc1cc(O)c2ccccc2c1O
active: [2]; at 50.0 µM 79.5% | [3]; at 50.0 µM 72.5% | [5]; at 50.0 µM 73% | [6]; at 50.0 µM 76.1%
inactive: [1]; [7] -3% | [1]; [8] 22% | [1]; at 50.0 µM 68.9% | [2]; [7] -1% | [2]; [8] 28% | [3]; [7] 1% | [3]; [8] 37% | [4]; [7] 1% | [4]; [8] 3% | [4]; at 50.0 µM 8% | [5]; [7] -5% | [5]; [8] 15% | [6]; [7] -2% | [6]; [8] 53%

C1C2OC2C2C1C1CC2C2OC12 (configuration not stated)
inactive: [1]; [7] 1% | [1]; [8] -3% | [1]; at 50.0 µM 7.9% | [2]; [7] 0% | [2]; [8] -4% | [2]; at 50.0 µM -12.8% | [3]; [7] -3% | [3]; [8] -15% | [3]; at 50.0 µM -2.55% | [4]; [7] 2% | [4]; [8] 2% | [4]; at 50.0 µM 19.4% | [5]; [7] 1% | [5]; [8] 1% | [5]; at 50.0 µM -12.9% | [6]; [7] 1% | [6]; [8] -1% | [6]; at 50.0 µM -0.1%

COc1ccc2c(c1)CCC1=C2C=C[P+]1(C)C
active: [1]; [8] 98% | [1]; at 50.0 µM 99.5% | [2]; [8] 96% | [2]; at 50.0 µM 99.7% | [3]; [8] 100% | [3]; at 50.0 µM 99.7% | [4]; [8] 71% | [4]; at 50.0 µM 94.6% | [5]; [8] 97% | [5]; at 50.0 µM 99.7% | [6]; [8] 99% | [6]; at 50.0 µM 99.5%
inactive: [1]; [7] -4% | [2]; [7] -5% | [3]; [7] -1% | [4]; [7] 4% | [5]; [7] -2% | [6]; [7] -2%

COC(=O)c1cccc2cccc(C(=O)Nc3ccc(Cl)cc3)c12
inactive: [1]; [7] 68% | [2]; [7] 67% | [3]; [7] 58% | [4]; [7] 42%
active: [1]; [8] 99% | [1]; at 50.0 µM 90.2% | [2]; [8] 100% | [2]; at 50.0 µM 93% | [3]; [8] 100% | [3]; at 50.0 µM 92.3% | [4]; [8] 99% | [4]; at 50.0 µM 92% | [5]; [7] 82% | [5]; [8] 82% | [5]; at 50.0 µM 91.9% | [6]; [7] 87% | [6]; [8] 99% | [6]; at 50.0 µM 90.3%
